# In PubChem BioAssay (NCI):
# This is part of a sample that, as a whole, favours compounds with a hit. Of some 83,000 tested, about 20% had one in any assay.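 Method: cells in 96-well plates; compound added at one concentration; 48 h incubation; percent growth measured; values under 10 scored active.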 The source made the active and inactive calls.
# System: MOLT-4 leukemia
# Assay: NCI-60 one-dose screen, 48 h (100 = growth as untreated, 0 = no growth, -100 = all killed)
# Settings: 10 µM unless noted
row,SMILES,growth
1,CCOC(=O)c1sc(/N=C2\NC(=O)/C(=C/c3ccc(N4CCN(C)CC4)cc3)S2)nc1C,88.9% (inactive)
2,Cc1cc(C)c2nc(Nc3nc(C)c(C)c(=O)[nH]3)nc(C)c2c1,4.84% (active)
3,CCOC(=O)C1=C(C)n2nc(CC#N)c(C#N)c2NC1c1ccc(Cl)cc1 (centres undefined),104% (inactive)
4,COc1ccc2oc(=O)cc(-c3nc4ccc(N)cc4[nH]3)c2c1,73.4% (inactive)
5,CCOC(=O)NCCc1nc2c([nH]1)c(=O)n(C)c(=O)n2C,115% (inactive)
6,NC(=O)C(O)(c1ccccc1)c1ccccc1,98.6% (inactive)
7,O=C1Nc2ccc(Cl)cc2/C1=N/c1nc(-c2ccc(F)cc2)cs1,1.99% (active)
8,Cc1nnc(/N=C2\NC(=O)/C(=C/c3ccsc3)S2)s1,95% (inactive)
9,N#Cc1ccc(C2C3=C(CCCC3=O)OC3=C2C(=O)c2ccccc2C3=O)cc1 (centres undefined),-6.58% (active)
10,COCCOCCOCc1n(Cc2ccc3ccccc3c2)c2ccccc2[n+]1Cc1ccc2ccccc2c1,4% (active)
11,CC1(C)CC[C@]2(c3nnc(-c4ccncc4)o3)CC[C@]3(C)C(=CC[C@@H]4[C@@]5(C)CCC(=O)C(C)(C)[C@@H]5CC[C@]43C)[C@@H]2C1,52% (inactive)
12,O=c1[nH]c(-c2cccc(F)c2)cc2cc(F)ccc12,21.9% (inactive)
13,Cc1ccccc1NC(=O)c1sc2nc(C)c(C(C)O)cc2c1N (centres undefined),32.6% (inactive)
14,O=C1NN(c2ccccc2)C(c2ccc(Cl)cc2)N2CCC[C@H]12 (some centres undefined),99.5% (inactive)
15,COc1ccc(Nc2cc(NC(=O)CNc3cc(OC)c(Cl)c(OC)c3Cl)ncn2)cc1,52.2% (inactive)
16,O=C(Nc1nc(-c2ccccc2Cl)cs1)c1cc(-c2ccc(Br)cc2)nc2ccccc12,37.2% (inactive)
17,Cn1cc(-c2ccc3c(c2)ncn3-c2ccc(CC(=O)Nc3cc(C(C)(C)C)on3)cc2)cn1,27.4% (inactive)
18,CCOC(=O)CC[C@H](NC(=O)c1ccc(NC)c2ccccc12)C(=O)OCC,98.6% (inactive)
19,CCO/C=N/S(=O)(=O)c1cc2c(cc1Cl)NC=NS2(=O)=O,109% (inactive)

row,SMILES,growth
1,C#Cc1ccccc1NC(=O)c1sc2nc3c(cc2c1N)CCCCC3,94.5% (inactive)
2,COc1ccc(NC(=O)Nc2ccc(Nc3nc(C)cc(Nc4ccc(C)cc4)n3)cc2)cc1,-35.3% (active)
3,C[C@]12CC[C@@H]3c4ccc(O)cc4CC[C@H]3[C@@H]1C[C@H](O)C2,47.5% (inactive)
4,O=CN1N=C(c2ccc(Cl)cc2)CC1c1cccc(Nc2ccnc3cc(C(F)(F)F)ccc23)c1 (centres undefined),33.8% (inactive)
5,O=[N+]([O-])c1ccc(N=Nc2c(O)c(N=Nc3cc([N+](=O)[O-])cc([N+](=O)[O-])c3O)cc(N=Nc3cc(S(=O)(=O)O)cc4cc(S(=O)(=O)O)cc(O)c34)c2O)cc1,86.7% (inactive)
6,CCOCc1nc2ccccc2c(=O)[nH]1,105% (inactive)
7,Nc1n[nH]c2cccc(C#Cc3cccc(NC(=O)c4cc(N5CCOCC5)cc(C(F)(F)F)c4)c3)c12,30.4% (inactive)
8,COc1ccc2[nH]c(=O)c(/C=C/C(=O)c3ccccc3OC)cc2c1,10.9% (inactive)
9,N#Cc1c(-c2ccc(F)cc2)nc(N/N=C/c2cccc(O)c2)nc1N1CCOCC1,40% (inactive)
10,COc1ccc2[nH]c3nc4cnccc4cc3c2c1,102% (inactive)
11,COc1cc2c(cc1OC)C(Sc1ccc(Cl)cc1)c1c(nc(N)c(C#N)c1N)O2 (centres undefined),0.994% (active)
12,C=C1C(=O)O[C@H]2[C@H]1CCC(/C=N/c1ncc(Br)cc1N)=C\CC[C@@]1(C)O[C@@H]21,-3.09% (active)
13,CCCCC1=c2c([nH]c3ccc(OC)cc23)=NC2C=CC=NC12 (centres undefined),69.5% (inactive)
14,COc1ccc(-c2nc(C#N)c(NCC(c3ccc(Cl)cc3)N3CCCCC3)o2)cc1 (centres undefined),75.9% (inactive)
15,CCC[S@@](=O)c1ccc2nc(NC(=O)OC)[nH]c2c1,74.5% (inactive)
16,CCSc1nc(Cl)c(C#N)c(-c2ccc(F)cc2)n1,48.4% (inactive)
17,Cc1cccc(C)c1NC(=O)CN(CC(C)C)CC(O)COc1ccccc1 (centres undefined),88.2% (inactive)
18,CCOC(=O)c1ccc(Nc2ncnc3ccc(NC(=O)c4ccccc4)cc23)cc1,63.8% (inactive)

# System: SR leukemia
# Assay: as above
# Settings: 10 µM unless noted
row,SMILES,growth
1,CCOC(=O)c1sc(/N=C2\NC(=O)/C(=C/c3ccc(N4CCN(C)CC4)cc3)S2)nc1C,101% (inactive)
2,Cc1cc(C)c2nc(Nc3nc(C)c(C)c(=O)[nH]3)nc(C)c2c1,-9.54% (active)
3,CCOC(=O)C1=C(C)n2nc(CC#N)c(C#N)c2NC1c1ccc(Cl)cc1 (centres undefined),101% (inactive)
4,COc1ccc2oc(=O)cc(-c3nc4ccc(N)cc4[nH]3)c2c1,76.1% (inactive)
5,CCOC(=O)NCCc1nc2c([nH]1)c(=O)n(C)c(=O)n2C,119% (inactive)
6,NC(=O)C(O)(c1ccccc1)c1ccccc1,83% (inactive)
7,O=C1Nc2ccc(Cl)cc2/C1=N/c1nc(-c2ccc(F)cc2)cs1,1.96% (active)
8,Cc1nnc(/N=C2\NC(=O)/C(=C/c3ccsc3)S2)s1,103% (inactive)
9,N#Cc1ccc(C2C3=C(CCCC3=O)OC3=C2C(=O)c2ccccc2C3=O)cc1 (centres undefined),60.9% (inactive)
10,COCCOCCOCc1n(Cc2ccc3ccccc3c2)c2ccccc2[n+]1Cc1ccc2ccccc2c1,-39.5% (active)
11,CC1(C)CC[C@]2(c3nnc(-c4ccncc4)o3)CC[C@]3(C)C(=CC[C@@H]4[C@@]5(C)CCC(=O)C(C)(C)[C@@H]5CC[C@]43C)[C@@H]2C1,63.7% (inactive)
12,O=c1[nH]c(-c2cccc(F)c2)cc2cc(F)ccc12,22.5% (inactive)
13,Cc1ccccc1NC(=O)c1sc2nc(C)c(C(C)O)cc2c1N (centres undefined),4.46% (active)
14,O=C1NN(c2ccccc2)C(c2ccc(Cl)cc2)N2CCC[C@H]12 (some centres undefined),111% (inactive)
15,COc1ccc(Nc2cc(NC(=O)CNc3cc(OC)c(Cl)c(OC)c3Cl)ncn2)cc1,78.1% (inactive)
16,O=C(Nc1nc(-c2ccccc2Cl)cs1)c1cc(-c2ccc(Br)cc2)nc2ccccc12,53% (inactive)
17,Cn1cc(-c2ccc3c(c2)ncn3-c2ccc(CC(=O)Nc3cc(C(C)(C)C)on3)cc2)cn1,18.8% (inactive)
18,CCOC(=O)CC[C@H](NC(=O)c1ccc(NC)c2ccccc12)C(=O)OCC,101% (inactive)
19,CCO/C=N/S(=O)(=O)c1cc2c(cc1Cl)NC=NS2(=O)=O,108% (inactive)

row,SMILES,growth
1,C#Cc1ccccc1NC(=O)c1sc2nc3c(cc2c1N)CCCCC3,81.2% (inactive)
2,COc1ccc(NC(=O)Nc2ccc(Nc3nc(C)cc(Nc4ccc(C)cc4)n3)cc2)cc1,-37.1% (active)
3,C[C@]12CC[C@@H]3c4ccc(O)cc4CC[C@H]3[C@@H]1C[C@H](O)C2,25.4% (inactive)
4,O=CN1N=C(c2ccc(Cl)cc2)CC1c1cccc(Nc2ccnc3cc(C(F)(F)F)ccc23)c1 (centres undefined),30% (inactive)
5,O=[N+]([O-])c1ccc(N=Nc2c(O)c(N=Nc3cc([N+](=O)[O-])cc([N+](=O)[O-])c3O)cc(N=Nc3cc(S(=O)(=O)O)cc4cc(S(=O)(=O)O)cc(O)c34)c2O)cc1,86.1% (inactive)
6,CCOCc1nc2ccccc2c(=O)[nH]1,103% (inactive)
7,Nc1n[nH]c2cccc(C#Cc3cccc(NC(=O)c4cc(N5CCOCC5)cc(C(F)(F)F)c4)c3)c12,43.5% (inactive)
8,COc1ccc2[nH]c(=O)c(/C=C/C(=O)c3ccccc3OC)cc2c1,2.69% (active)
9,N#Cc1c(-c2ccc(F)cc2)nc(N/N=C/c2cccc(O)c2)nc1N1CCOCC1,2.93% (active)
10,COc1ccc2[nH]c3nc4cnccc4cc3c2c1,103% (inactive)
11,COc1cc2c(cc1OC)C(Sc1ccc(Cl)cc1)c1c(nc(N)c(C#N)c1N)O2 (centres undefined),-13.3% (active)
12,C=C1C(=O)O[C@H]2[C@H]1CCC(/C=N/c1ncc(Br)cc1N)=C\CC[C@@]1(C)O[C@@H]21,-3.64% (active)
13,CCCCC1=c2c([nH]c3ccc(OC)cc23)=NC2C=CC=NC12 (centres undefined),45% (inactive)
14,COc1ccc(-c2nc(C#N)c(NCC(c3ccc(Cl)cc3)N3CCCCC3)o2)cc1 (centres undefined),74.5% (inactive)
15,CCC[S@@](=O)c1ccc2nc(NC(=O)OC)[nH]c2c1,41.6% (inactive)
16,CCSc1nc(Cl)c(C#N)c(-c2ccc(F)cc2)n1,3.84% (active)
17,Cc1cccc(C)c1NC(=O)CN(CC(C)C)CC(O)COc1ccccc1 (centres undefined),92.1% (inactive)
18,CCOC(=O)c1ccc(Nc2ncnc3ccc(NC(=O)c4ccccc4)cc23)cc1,73.8% (inactive)
